Source: the supplement of paper PMC10849652
About 8,800 targets were measured; listed, in parts, are those with a hit and a random draw of the rest. About 0.5% of all pairs of compound and target were hits.

Legend:
Test in all cases: log2 fold change, soluble protein after heating vs DMSO (PISA); higher = thermal stabilisation; K562 lysate, 10 uM; active = over 0.2 and 3.5 SD of the protein, either way, in both replicates (recomputed)
[1] = compound: C1=CC=C(C=C1)[C@H](COC2=CC3=C(C=C2)NC(=O)N3)NC(=O)C4=CC=CN(C4=O)CC5=CC(=C(C=C5)F)F
Summary of the method: (§1)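 Dounce homogenisation of K562 pellets in PBS pH 7.4 with 1 mM MgCl2 produced a crude extract, used at 1 mg/mL protein. Exposure to 10 μM compound lasted 30 min, and aliquots were then heated for 3 min across 48°C-58°C, pooled and brought to 0.5% NP-40 at 4°C. The supernatant after 21,000xg for 90 min was quantified by TMTpro 16plex LC-MS/MS with channel sums equalised. Duplicate values are given as log-two fold change in thermal stability relative to solvent controls.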

[2] = compound: CC1=C(SC2=C1C(=N[C@H](C3=NN=C(N32)C)CC(=O)N)C4=CC=C(C=C4)Cl)C
Summary of the method: as §1

[3] = compound: CC1=C2C(=CC=C1)N=C(N(C2=O)C3=CC=CC=C3C)CN4C=NC5=C(N=CN=C54)N
Summary of the method: as §1

[4] = compound: Cc1sc2c(c1C)C(c1ccc(Cl)cc1)=N[C@@H](CC(=O)OC(C)(C)C)c1nnc(C)n1-2
Summary of the method: as §1

[5] = compound: c1ccc([C@@H]2C[C@H]2NC2CCNCC2)cc1
Summary of the method: as §1

Measured: log2 fold change

CLIC2 (UniProt O15247)
inactive: [1] -0.022 | [2] 0.033 | [3] 0 | [4] 0.017 | [5] 0.029

CSNK1D (UniProt P48730)
inactive: [1] -0.027 | [2] 0.014 | [3] -0.127 | [4] -0.026 | [5] 0.025

CHURC1 isoform 2 (UniProt Q8WUH1)
inactive: [1] 0.045 | [2] -0.05 | [3] -0.046 | [4] -0.014 | [5] -0.063

DENND6A (UniProt Q8IWF6)
inactive: [1] -0.101 | [2] -0.008 | [3] -0.026 | [4] 0.039 | [5] 0.023

COG5 isoform 2 (UniProt Q9UP83)
inactive: [1] 0.034 | [2] 0.045 | [3] -0.042 | [4] -0.003 | [5] 0.033

COTL1 (UniProt Q14019)
inactive: [1] -0.018 | [2] -0.019 | [3] 0.01 | [4] 0.031 | [5] 0.064

DHFR (UniProt P00374)
Sequence of UniProt P00374 (P00374 whole entry, looked up): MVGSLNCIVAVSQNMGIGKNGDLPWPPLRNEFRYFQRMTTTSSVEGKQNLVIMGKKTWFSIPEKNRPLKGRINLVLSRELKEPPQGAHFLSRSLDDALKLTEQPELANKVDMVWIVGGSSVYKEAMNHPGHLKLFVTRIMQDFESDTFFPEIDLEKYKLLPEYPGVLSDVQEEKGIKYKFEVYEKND
inactive: [1] -0.024 | [2] 0.024 | [3] 0.016 | [4] 0.031 | [5] 0.021

CHUK (UniProt O15111)
inactive: [1] -0.02 | [2] 0.032 | [3] 0 | [4] -0.026 | [5] 0.015

DOCK8 (UniProt Q8NF50)
inactive: [1] -0.011 | [2] -0.004 | [3] 0.013 | [4] 0.005 | [5] 0.05

DOCK10 (UniProt Q96BY6)
inactive: [1] 0.053 | [2] -0.018 | [3] 0.062 | [4] -0.109 | [5] -0.491

COMT (UniProt P21964)
inactive: [1] -0.007 | [2] -0.01 | [3] -0.016 | [4] 0.062 | [5] 0.054

CIC (UniProt I3L2J0)
inactive: [1] -0.03 | [2] -0.034 | [3] -0.109 | [4] 0.042 | [5] -0.02

CORO1A (UniProt P31146)
inactive: [1] -0.024 | [2] 0.021 | [3] 0.004 | [4] 0.078 | [5] -0.019

COASY isoform 2 (UniProt Q13057)
inactive: [1] -0.049 | [2] -0.002 | [3] 0.03 | [4] 0.07 | [5] 0.01

DDB2 (UniProt Q92466)
inactive: [1] -0.025 | [2] -0.026 | [3] 0.034 | [4] -0.027 | [5] 0.006

DPM1 (UniProt O60762)
inactive: [1] -0.01 | [2] 0.048 | [3] 0.022 | [4] 0.073 | [5] 0.093

DPY19L3 (UniProt Q6ZPD9)
inactive: [1] 0.183 | [2] -0.131 | [3] -0.106

COQ9 (UniProt O75208)
inactive: [1] -0.102 | [2] -0.069 | [3] 0.026 | [4] 0.015 | [5] 0.08

DNAH5 (UniProt Q8TE73)
Sequence of UniProt Q8TE73 (Q8TE73 whole entry, looked up): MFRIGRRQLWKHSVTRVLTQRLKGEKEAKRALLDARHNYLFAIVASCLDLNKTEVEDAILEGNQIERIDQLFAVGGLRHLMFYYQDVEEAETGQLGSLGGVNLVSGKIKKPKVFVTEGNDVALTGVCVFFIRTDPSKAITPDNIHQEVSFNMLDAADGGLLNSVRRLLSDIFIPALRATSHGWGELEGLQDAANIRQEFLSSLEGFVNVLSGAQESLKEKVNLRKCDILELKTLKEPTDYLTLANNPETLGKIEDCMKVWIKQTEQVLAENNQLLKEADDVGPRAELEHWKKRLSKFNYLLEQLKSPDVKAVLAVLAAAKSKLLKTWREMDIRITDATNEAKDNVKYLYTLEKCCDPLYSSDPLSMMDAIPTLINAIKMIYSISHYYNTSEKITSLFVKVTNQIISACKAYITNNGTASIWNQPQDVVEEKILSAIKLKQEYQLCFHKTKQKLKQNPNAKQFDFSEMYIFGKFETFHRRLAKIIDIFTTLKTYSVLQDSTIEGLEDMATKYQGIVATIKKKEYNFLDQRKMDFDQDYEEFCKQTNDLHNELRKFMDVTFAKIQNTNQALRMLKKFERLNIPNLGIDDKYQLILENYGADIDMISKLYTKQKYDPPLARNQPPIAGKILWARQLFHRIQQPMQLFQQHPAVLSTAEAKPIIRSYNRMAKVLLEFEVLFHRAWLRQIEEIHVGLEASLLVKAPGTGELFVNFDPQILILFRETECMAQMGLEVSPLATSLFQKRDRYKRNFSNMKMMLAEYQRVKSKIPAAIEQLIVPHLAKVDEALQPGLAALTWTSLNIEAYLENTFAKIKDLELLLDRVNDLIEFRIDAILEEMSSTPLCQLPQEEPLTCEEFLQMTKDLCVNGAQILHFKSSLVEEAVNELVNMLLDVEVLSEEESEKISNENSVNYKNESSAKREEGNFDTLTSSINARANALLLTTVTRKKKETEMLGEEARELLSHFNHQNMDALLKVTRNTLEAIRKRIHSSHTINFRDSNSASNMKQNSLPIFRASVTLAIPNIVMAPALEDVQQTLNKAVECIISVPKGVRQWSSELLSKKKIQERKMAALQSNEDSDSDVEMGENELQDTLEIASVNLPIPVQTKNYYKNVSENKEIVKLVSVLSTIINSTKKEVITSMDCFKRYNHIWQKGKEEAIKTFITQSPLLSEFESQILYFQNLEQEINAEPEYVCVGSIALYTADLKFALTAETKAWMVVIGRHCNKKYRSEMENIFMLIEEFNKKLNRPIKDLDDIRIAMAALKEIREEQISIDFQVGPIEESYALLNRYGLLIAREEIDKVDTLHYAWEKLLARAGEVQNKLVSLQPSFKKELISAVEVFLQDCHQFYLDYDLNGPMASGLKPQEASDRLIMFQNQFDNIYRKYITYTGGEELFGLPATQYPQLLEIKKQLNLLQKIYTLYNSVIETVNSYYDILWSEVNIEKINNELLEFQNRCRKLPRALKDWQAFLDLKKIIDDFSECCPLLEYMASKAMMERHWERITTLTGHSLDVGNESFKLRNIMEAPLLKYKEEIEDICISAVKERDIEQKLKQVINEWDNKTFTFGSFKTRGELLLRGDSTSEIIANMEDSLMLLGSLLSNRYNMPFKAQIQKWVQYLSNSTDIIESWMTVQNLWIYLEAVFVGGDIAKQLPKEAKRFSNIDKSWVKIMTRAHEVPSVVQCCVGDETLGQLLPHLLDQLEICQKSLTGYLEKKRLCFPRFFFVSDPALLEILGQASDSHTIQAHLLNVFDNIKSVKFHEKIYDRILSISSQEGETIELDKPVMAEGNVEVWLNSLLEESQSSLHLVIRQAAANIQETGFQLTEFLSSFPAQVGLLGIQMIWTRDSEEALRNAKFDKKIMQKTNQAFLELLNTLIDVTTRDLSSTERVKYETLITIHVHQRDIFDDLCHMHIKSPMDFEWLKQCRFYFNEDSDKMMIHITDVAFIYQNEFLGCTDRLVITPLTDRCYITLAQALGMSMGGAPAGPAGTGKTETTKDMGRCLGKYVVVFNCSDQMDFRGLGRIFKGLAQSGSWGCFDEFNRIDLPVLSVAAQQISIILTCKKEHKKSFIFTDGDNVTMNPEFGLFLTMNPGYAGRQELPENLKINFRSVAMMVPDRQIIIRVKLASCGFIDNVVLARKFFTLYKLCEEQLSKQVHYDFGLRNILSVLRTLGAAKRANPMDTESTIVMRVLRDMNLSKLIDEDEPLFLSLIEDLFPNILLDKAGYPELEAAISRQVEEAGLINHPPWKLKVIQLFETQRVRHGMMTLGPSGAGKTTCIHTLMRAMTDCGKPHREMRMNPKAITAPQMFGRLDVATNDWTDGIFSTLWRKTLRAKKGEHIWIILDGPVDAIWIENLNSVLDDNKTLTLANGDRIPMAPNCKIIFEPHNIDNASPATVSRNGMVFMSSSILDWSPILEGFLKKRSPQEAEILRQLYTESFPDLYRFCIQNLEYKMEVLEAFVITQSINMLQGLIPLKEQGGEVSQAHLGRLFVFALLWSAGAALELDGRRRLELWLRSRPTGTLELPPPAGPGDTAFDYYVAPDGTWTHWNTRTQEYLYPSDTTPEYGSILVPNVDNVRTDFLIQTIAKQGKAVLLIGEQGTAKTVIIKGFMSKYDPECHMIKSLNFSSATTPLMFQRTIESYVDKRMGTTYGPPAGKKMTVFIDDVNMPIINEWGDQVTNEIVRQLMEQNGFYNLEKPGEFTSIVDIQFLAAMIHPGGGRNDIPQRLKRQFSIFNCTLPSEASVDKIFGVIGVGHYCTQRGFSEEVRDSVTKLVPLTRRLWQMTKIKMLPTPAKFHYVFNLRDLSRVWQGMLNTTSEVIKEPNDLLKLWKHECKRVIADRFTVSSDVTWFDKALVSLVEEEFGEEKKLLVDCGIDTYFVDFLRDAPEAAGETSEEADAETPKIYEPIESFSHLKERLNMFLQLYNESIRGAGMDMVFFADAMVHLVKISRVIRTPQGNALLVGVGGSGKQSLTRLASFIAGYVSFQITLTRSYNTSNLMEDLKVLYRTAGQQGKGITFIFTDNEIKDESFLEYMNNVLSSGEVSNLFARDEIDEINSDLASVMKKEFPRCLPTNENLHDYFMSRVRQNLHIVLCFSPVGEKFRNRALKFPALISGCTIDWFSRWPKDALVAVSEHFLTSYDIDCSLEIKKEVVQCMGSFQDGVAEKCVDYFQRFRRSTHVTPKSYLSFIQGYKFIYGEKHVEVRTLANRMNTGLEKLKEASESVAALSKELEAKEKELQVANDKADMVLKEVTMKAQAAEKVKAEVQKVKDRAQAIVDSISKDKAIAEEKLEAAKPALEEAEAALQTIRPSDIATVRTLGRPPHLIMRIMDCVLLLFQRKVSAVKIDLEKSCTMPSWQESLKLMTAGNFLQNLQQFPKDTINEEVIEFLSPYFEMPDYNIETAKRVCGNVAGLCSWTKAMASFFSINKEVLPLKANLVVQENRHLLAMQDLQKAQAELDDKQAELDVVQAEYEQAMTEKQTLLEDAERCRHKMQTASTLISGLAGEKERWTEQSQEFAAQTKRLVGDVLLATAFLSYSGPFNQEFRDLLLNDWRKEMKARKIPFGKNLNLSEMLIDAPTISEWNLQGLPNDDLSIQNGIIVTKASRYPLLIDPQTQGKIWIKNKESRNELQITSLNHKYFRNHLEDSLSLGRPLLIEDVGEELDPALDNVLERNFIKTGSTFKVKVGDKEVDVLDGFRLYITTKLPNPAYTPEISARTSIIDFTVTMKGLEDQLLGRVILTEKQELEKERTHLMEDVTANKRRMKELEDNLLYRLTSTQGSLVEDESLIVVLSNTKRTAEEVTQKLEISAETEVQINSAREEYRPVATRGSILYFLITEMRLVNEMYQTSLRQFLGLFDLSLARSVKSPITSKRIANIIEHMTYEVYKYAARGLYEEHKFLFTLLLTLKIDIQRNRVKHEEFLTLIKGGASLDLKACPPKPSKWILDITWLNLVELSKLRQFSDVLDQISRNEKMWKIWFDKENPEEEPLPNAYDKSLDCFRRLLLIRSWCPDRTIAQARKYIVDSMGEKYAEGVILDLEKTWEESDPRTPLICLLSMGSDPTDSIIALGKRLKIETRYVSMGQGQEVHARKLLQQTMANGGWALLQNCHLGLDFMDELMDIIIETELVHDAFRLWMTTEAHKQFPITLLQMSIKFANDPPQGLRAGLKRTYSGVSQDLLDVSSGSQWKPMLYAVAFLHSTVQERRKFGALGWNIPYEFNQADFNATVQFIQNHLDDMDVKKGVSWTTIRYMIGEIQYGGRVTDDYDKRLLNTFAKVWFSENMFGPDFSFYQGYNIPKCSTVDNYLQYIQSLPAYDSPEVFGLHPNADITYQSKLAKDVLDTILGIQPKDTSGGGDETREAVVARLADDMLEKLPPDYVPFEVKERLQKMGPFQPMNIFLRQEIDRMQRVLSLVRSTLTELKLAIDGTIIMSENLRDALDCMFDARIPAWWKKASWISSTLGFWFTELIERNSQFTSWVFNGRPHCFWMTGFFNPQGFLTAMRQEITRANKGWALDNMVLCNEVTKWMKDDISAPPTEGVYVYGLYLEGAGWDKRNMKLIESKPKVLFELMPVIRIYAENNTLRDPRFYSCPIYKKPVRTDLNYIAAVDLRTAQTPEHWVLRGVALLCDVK
inactive: [1] -0.019 | [2] 0.018 | [3] 0.007 | [4] -0.087 | [5] -0.216

CSAD isoform 3 (UniProt Q9Y600)
inactive: [1] -0.081 | [2] 0.137

COG6 (UniProt Q9Y2V7)
inactive: [1] -0.023 | [2] 0.011 | [3] 0.029 | [4] -0.032 | [5] 0.069

CTNNBL1 (UniProt Q8WYA6)
inactive: [1] -0.003 | [2] 0 | [3] 0.004 | [4] -0.087 | [5] 0.073

DBF4 (UniProt Q9UBU7)
inactive: [1] 0.073 | [2] 0.002 | [3] 0.071 | [4] 0.113 | [5] 0.078

CHORDC1 (UniProt Q9UHD1)
Sequence of UniProt Q9UHD1 (Q9UHD1 whole entry, looked up): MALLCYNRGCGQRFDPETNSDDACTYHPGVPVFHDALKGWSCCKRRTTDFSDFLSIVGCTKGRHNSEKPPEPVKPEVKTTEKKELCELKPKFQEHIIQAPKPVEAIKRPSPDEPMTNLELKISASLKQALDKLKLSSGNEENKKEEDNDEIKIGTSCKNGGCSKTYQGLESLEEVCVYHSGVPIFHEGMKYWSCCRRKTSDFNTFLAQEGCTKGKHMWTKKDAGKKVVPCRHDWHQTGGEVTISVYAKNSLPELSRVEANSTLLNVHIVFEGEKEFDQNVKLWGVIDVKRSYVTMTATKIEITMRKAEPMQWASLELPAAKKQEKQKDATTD
inactive: [1] 0.025 | [2] 0.006 | [3] -0.01 | [4] 0.017 | [5] 0.037

CXCL14 (UniProt O95715)
inactive: [1] 0.002 | [2] -0.088 | [3] 0.128
